High-throughput results deposited in PubChem by National Center for Advancing Translational Sciences (NCATS).
HCV inhibitor: HCV inhibition; Huh7.5.1 HCVcc-Cre infection, luciferase reporter, 44 h; Potency, µM (doses to about 41.8 µM), actives largely listed as inhibitors; 340,000 compounds, 3.4% hits; AID 651820; active = well fitted inhibition curve with a large enough effect; inconclusive = small, poorly fitted or top-dose-only effect, or another doubt; inactive = no such curve, though single readings can be large or run the other way
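After 44 h co-culture of compound, cells and HCVcc-Cre (~0.5 moi), substrate is added for 15 min at room temperature and luciferase measured over 15 sec. Cells were seeded at 1,000/well and pre-cultured 4 h.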
Lassa entry inh: Lassa virus entry inhibition. Lassa virus pseudotype entry inhibition, cell reporter. Potency, µM (top dose mostly 37.9 µM), hits mostly inhibitors. 300,000 compounds, 1.2% hits; calls by dose curve; tested in HEK293 cells; note: nearly all actives have a fitted effect of over 50% in size
FMDV inh: blocks foot and mouth disease virus; FMDV antiviral cell-based qHTS; Potency, µM (titrated, usually from 57.9 µM), usual class: inhibitors; 410,000 compounds, 1.2% hits; calls by dose curve; tested in HEK293T cells; note: read-out not given here; nearly all actives have a fitted effect of over 45% in size
HCMV inh: human cytomegalovirus inhibition; activity change, negative = inhibition, % at 57.5 µM; 410,000 compounds, 4.5% hits; HFF cells, HCMV-luciferase reporter, 72 h; active compounds read low; in the data active = activity change below about -60%; inconclusive = no clear call, values can overlap the other calls; inactive = above about -39%
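Human foreskin fibroblasts infected with luciferase-reporter HCMV at MOI 1 PFU/cell, compounds at two doses. Luciferase measured 72 h post infection; normalized to buffer-only basal and Salinomycin (10uM) controls.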
MARV entry inh: blocks Marburg virus binding to or entry into cells | Potency, µM (top dose mostly 37.8 µM), usual class: inhibitors | Marburg virus pseudotyped entry inhibition, cell reporter | 300,000 compounds, 1.8% hits | AID 540276; calls by dose curve; tested in HEK293 cells
Large screens that a line does not name were inactive. Hits are enriched below; roughly 7.9% of the tested compounds scored in any of these assays.

Cc1cccc(CCNC(=O)C2CC(O)CN2C(=O)Nc2ccccc2)c1 (stereo not given)	none (no result: HCV inhibitor, Lassa entry inh, MARV entry inh)
Cn1ncc2c(Nc3cccc(Cl)c3)nc(Nc3cccc(Cl)c3)nc21	HCV inhibitor inconclusive, HCMV inh -66.3, MARV entry inh inconclusive
CCc1ccc2occ(CC(=O)NCc3ccccc3)c2c1	none (no result: HCV inhibitor)
Cc1ccccc1CN1CCN(c2ccc(S(=O)(=O)N3CCCC3)cn2)CC1	HCV inhibitor inconclusive, Lassa entry inh inconclusive, FMDV inh inconclusive, HCMV inh -63.7, MARV entry inh inconclusive
O=C(Nc1nccs1)c1sc2ccccc2c1Cl	HCV inhibitor inconclusive, Lassa entry inh 12.6µM, MARV entry inh 7.08µM
O=C(CSCc1cccc(Cl)c1)Nc1ccccc1-c1ccccc1	HCMV inh -63, MARV entry inh inconclusive
CCOC(=O)c1ccc(NC(=O)C2CCCN(c3ccc(Sc4ccc(C)cc4)nn3)C2)cc1 (stereo not given)	Lassa entry inh 6.31µM, MARV entry inh inconclusive (no result: HCV inhibitor)
Cn1c(=O)c(=O)n(C)c2cc(N3CCCCC3)c(NS(=O)(=O)c3ccc([N+](=O)[O-])cc3)cc21	HCMV inh active (no result: Lassa entry inh, MARV entry inh)
CCn1cc(C(=O)NCc2ccccc2OC)c(=O)c2cc(S(=O)(=O)N(C)C)ccc21	HCV inhibitor 14.1µM, HCMV inh inconclusive (no result: Lassa entry inh, MARV entry inh)
CC1(CCC(=O)N2CCCC(N3CCN(c4cccc(C(F)(F)F)c4)CC3)C2)CC1 (stereo not given)	HCV inhibitor inconclusive (no result: Lassa entry inh, MARV entry inh)
CCCCn1nnnc1C(c1cc2ccccc2o1)N(CCN(C)C)Cc1ccccc1 (stereo not given)	none (no result: HCV inhibitor, Lassa entry inh, MARV entry inh)
COc1cc(C(=S)N2CCOCC2)cc(OC)c1OC(=O)c1ccccc1[N+](=O)[O-]	HCV inhibitor 15.8µM, Lassa entry inh inconclusive
O=C(NC1C=CS(=O)(=O)C1)c1sc2ccccc2c1Cl (stereo not given)	HCV inhibitor inconclusive, Lassa entry inh inconclusive, HCMV inh -84.3, MARV entry inh 20.6µM (no result: FMDV inh)
COc1ccc(Cl)cc1NC(=O)CN1C(=O)C(C)(C)c2cc(S(=O)(=O)N3CCCCC3)ccc21	Lassa entry inh inconclusive (no result: HCV inhibitor, MARV entry inh)
O=S(=O)(c1ccc(Cl)cc1)c1cnc2ccccc2n1	HCV inhibitor inconclusive, Lassa entry inh inconclusive, FMDV inh 25µM
COc1ccccc1NC(=O)Cc1csc(NC(=S)Nc2ccccc2)n1	HCV inhibitor 13µM, FMDV inh inconclusive, MARV entry inh inconclusive
O=C(c1ccc2c(Cl)c3c(nc2c1)CCCC3)N1CCN(c2cccc(Cl)c2)CC1	FMDV inh inconclusive, MARV entry inh inconclusive (no result: HCV inhibitor)
Cc1ccc(NC(=O)CSc2nc(O)c(Cc3ccccc3)c(=O)n2-c2ccccc2)cc1	none
NC(N)=N/N=C/c1ccc(OS(=O)(=O)c2ccccc2)cc1	HCV inhibitor inconclusive, HCMV inh -82.0 (no result: Lassa entry inh, MARV entry inh)
CC1(C)SC(=S)N(/N=C/c2ccc(O)cc2)C1N(O)C(=O)Nc1ccc([N+](=O)[O-])cc1 (stereo not given)	HCV inhibitor inconclusive, Lassa entry inh inconclusive, MARV entry inh inconclusive
O=C(Nc1nccs1)c1sc2cc(Cl)ccc2c1Cl	Lassa entry inh inconclusive, MARV entry inh inconclusive
CC(C)(C)c1ccc(OCC(=O)Nc2ccc(C(=O)OC3CCCCC3)cc2)cc1	none (no result: HCV inhibitor, MARV entry inh)
CC(O)CNc1nc2c(c(=O)n(C)c(=O)n2C)n1CCc1ccccc1 (stereo not given)	HCV inhibitor 28.2µM, FMDV inh inconclusive
COC(=O)[C@H]1[C@H](CO)[C@H]2Cn3c(cccc3=O)[C@@H]1N2CC1CC1	none (no result: HCV inhibitor, Lassa entry inh, FMDV inh, MARV entry inh)
O=[N+]([O-])c1ccc(OCC(O)CN(C2CCCCC2)C2CCCCC2)cc1 (stereo not given)	FMDV inh inconclusive, MARV entry inh inconclusive
CN=CC1=C(O)c2ccccc2C1=O	none
CCN(CC)c1ccc(/C=N/Nc2nc(C)cc(=O)[nH]2)c(O)c1	HCV inhibitor 4µM, Lassa entry inh 0.82µM, HCMV inh -98, MARV entry inh 0.52µM
O=C(NCCC1=CCCCC1)c1ccc2c(c1)ncn2-c1cccc(Cl)c1	none (no result: HCV inhibitor, MARV entry inh)
O=S(=O)(Nc1ccc(-c2ccc(N3CCCCCC3)nn2)cc1)c1cccc(C(F)(F)F)c1	none (no result: HCV inhibitor, MARV entry inh)
CN1C(=O)C2(N=c3ccccc3=N2)c2ccccc21	HCV inhibitor 11µM, MARV entry inh inconclusive (no result: HCMV inh)
CCNC(=S)N/N=C/c1cccc(/C=N/NC(=S)NCC)c1	none
Brc1cc2[nH]cnc2c2ccccc12	HCV inhibitor 10µM
COc1ccccc1CNC(=O)c1cc2c(C)nn(Cc3ccc(F)cc3)c2s1	HCV inhibitor 7.1µM, MARV entry inh inconclusive
CC(=O)OCCn1c2nc(=O)[nH]c(=O)c-2nc2cc(C)c(C)cc21	HCV inhibitor inconclusive (no result: Lassa entry inh, MARV entry inh)
CC(=O)Nc1ccc(C(=O)COC(=O)C2CC2C)c(F)c1 (stereo not given)	HCV inhibitor 13µM, MARV entry inh inconclusive
CC1=C(c2ccc(C)cc2)S(=O)(=O)NC1=NCCCN1CCN(c2ccc(F)cc2)CC1	none (no result: HCV inhibitor)
Cc1c(C(=O)N2CCCCC2c2cccnc2)sc2ncnc(NCc3cccs3)c12 (stereo not given)	none (no result: HCV inhibitor, Lassa entry inh, HCMV inh, MARV entry inh)
Cc1ccc(-c2csc3nc4ccc(C(=O)NCCO)cc4c(=O)n23)cc1	HCMV inh -90 (no result: Lassa entry inh, MARV entry inh)
CC(C(=O)c1ccc(-c2ccccc2)cc1)[n+]1ccccc1 (stereo not given)	HCV inhibitor inconclusive, Lassa entry inh inconclusive, HCMV inh -97, MARV entry inh 10µM
Cc1sc(NC(=O)c2ccco2)c(C(c2cccnc2)N2CCCC2)c1C (stereo not given)	HCV inhibitor 13µM, HCMV inh -62, MARV entry inh inconclusive
Cc1cc(C)c(NC(=O)c2ccc3nc(C(C)C)oc3c2)c(C)c1	none (no result: HCV inhibitor, MARV entry inh)
COc1cc(NC(=O)CCN2CCN(C/C=C/c3ccccc3)CC2)cc(OC)c1	none (no result: Lassa entry inh, MARV entry inh)
Cc1nc(-c2ccc(C)c(N3CCN(C(=O)Nc4cccc(Cl)c4C)CC3)c2)no1	FMDV inh inconclusive, HCMV inh -88 (no result: HCV inhibitor, MARV entry inh)
CN(C)c1ccc(C=NN2CCCCCC2)cc1	Lassa entry inh inconclusive, MARV entry inh inconclusive
CCN1/C(=C/c2ccc3cc(C)ccc3[n+]2CC)Sc2ccccc21	HCV inhibitor 1.6µM, Lassa entry inh 5.2µM, FMDV inh 20µM, HCMV inh -102, MARV entry inh 1µM
Cc1nn(Cc2c(Cl)cccc2Cl)c(C)c1NC(=O)c1sc2ccccc2c1Cl	HCV inhibitor inconclusive, HCMV inh -84.6, MARV entry inh inconclusive
COc1ccc(C(=O)CSc2nnc(Cn3cnc4ccccc43)o2)cc1	HCV inhibitor 2.2µM, FMDV inh inconclusive, HCMV inh inconclusive
CCC(C)C(=O)Nc1nc(-c2ccc3c(c2)NC(=O)CO3)cs1 (stereo not given)	HCV inhibitor inconclusive, MARV entry inh inconclusive
Oc1cccc2cccnc12	none (no result: HCV inhibitor, Lassa entry inh, HCMV inh, MARV entry inh)
Cc1ccc(NN2C(=O)C=C(c3ccc(Cl)cc3)C2=O)cc1	Lassa entry inh inconclusive, FMDV inh 39.8µM, MARV entry inh inconclusive
COc1cc(/C=C2\SC(=Nc3ccccc3)N(CCc3c[nH]c4ccccc34)C2=O)ccc1OC(C)C(=O)O (stereo not given)	HCV inhibitor inconclusive
CCC[C@H]1[C@@H](NS(=O)(=O)c2cccc(C)c2)CC[C@@]23CCCN2C(=O)CCC[C@@H]13	none (no result: HCV inhibitor, Lassa entry inh, FMDV inh, MARV entry inh)
O=C(NC(=S)NCCc1ccccc1)C1CCCCC1	HCV inhibitor inconclusive, Lassa entry inh inconclusive, MARV entry inh inconclusive
COCCNC(=O)C1(C)CCCN(Cc2ccc(-n3ccnc3)cc2)C1 (stereo not given)	none (no result: HCV inhibitor, Lassa entry inh, MARV entry inh)
CCN1C/C(=C/c2ccc(OC)c(O)c2)C(=O)/C(=C/c2ccc(OC)c(O)c2)C1	HCV inhibitor inconclusive, HCMV inh -103 (no result: Lassa entry inh, MARV entry inh)
CCn1c(SCc2nc3scc(-c4ccccc4)c3c(=O)[nH]2)nnc1-c1cccs1	HCV inhibitor inconclusive, FMDV inh inconclusive, MARV entry inh inconclusive
Cc1ccc(C)c(C(=O)Nc2nc3ccccc3[nH]2)c1	none (no result: Lassa entry inh)
CN(CC(=O)Nc1ccc(F)c(F)c1F)C(=O)C1CCCC1	none (no result: Lassa entry inh, MARV entry inh)
